The list is not random: actives were taken first. Their share in the collection is about 2.8%.
PAFAH2 FP inh = PAFAH2 (human) inhibition; AID 492956; Q99487; recombinant PAFAH2, FP-rhodamine activity probe, fluorescence polarization; 340,000 compounds, 0.99% hits; inhibition, % at 3.39 µM;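 active = inhibition above the mean over all tested compounds plus 3 SD, cut at about 30% in these data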;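 note: inhibitors block probe labeling of enzyme so polarization drops; 0% = enzyme with DMSO and 100% = wells lacking PAFAH2 protein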
DAGLB inh = blocks human DAGLB lipase activity | inhibition, % at 5.17 µM | 340,000 compounds, 0.059% hits | HEK293T DAGLB membrane lysate, EnzChek fluorogenic substrate | Q8NCG7; in the data active = inhibition above about 34%;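 note: 0% = enzyme with vehicle and 100% = wells lacking enzyme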
PAFAH1B2 inh = PAFAH1B2 (human) inhibition | P68402 | recombinant PAFAH1B2, FP-rhodamine activity probe, fluorescence polarization | inhibition, % at 3.39 µM | 340,000 compounds, 1.2% hits | AID 492953;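 active = inhibition above the mean of all tested compounds plus 3 SD, cut at about 24% in these data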;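 note: 0% = enzyme with DMSO and 100% = wells lacking PAFAH1B2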
Target sequence (P68402 whole entry, looked up): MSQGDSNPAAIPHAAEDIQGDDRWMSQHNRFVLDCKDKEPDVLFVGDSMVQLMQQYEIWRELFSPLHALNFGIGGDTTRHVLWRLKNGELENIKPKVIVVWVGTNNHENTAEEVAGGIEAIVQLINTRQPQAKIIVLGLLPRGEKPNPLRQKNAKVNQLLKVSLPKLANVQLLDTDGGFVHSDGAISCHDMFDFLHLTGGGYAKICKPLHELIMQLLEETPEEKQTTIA
pPAFAH FP inh = inhibitors of human plasma PAF acetylhydrolase (pPAFAH); AID 463082; 330,000 compounds, 1.5% hits; inhibition, % at 3.39 µM; Q13093; recombinant pPAFAH, FP-rhodamine probe fluorescence polarization;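 active = inhibition above the mean inhibition across the screen plus 3 SD, cut at about 25% in these data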;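 note: inhibitors block binding of the rhodamine activity-based probe so polarization drops; 0% = enzyme with DMSO and 100% = wells lacking pPAFAH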
PAFAH1B3 inh = PAFAH1B3 (human) inhibition; Q15102; recombinant PAFAH1B3, FP-rhodamine probe, fluorescence polarization; inhibition, % at 3.39 µM; 340,000 compounds, 0.28% hits;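 active = inhibition above the screen-wide average of all tested compounds plus 3 SD, cut at about 25% in these data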;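 note: 0% = enzyme with DMSO only and 100% = wells lacking PAFAH1B3 protein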
HTRA1 inhibitor = HTRA1 (human) protease inhibition. inhibition, % at 5.96 µM. Q92743. recombinant HTRA1, FP-rhodamine activity-based probe, fluorescence polarization. 340,000 compounds, 0.5% hits. AID 504803; in the data active = inhibition above about 36%;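 note: 0% = enzyme with DMSO and 100% = wells lacking enzyme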
Target sequence (Q92743 whole entry, looked up): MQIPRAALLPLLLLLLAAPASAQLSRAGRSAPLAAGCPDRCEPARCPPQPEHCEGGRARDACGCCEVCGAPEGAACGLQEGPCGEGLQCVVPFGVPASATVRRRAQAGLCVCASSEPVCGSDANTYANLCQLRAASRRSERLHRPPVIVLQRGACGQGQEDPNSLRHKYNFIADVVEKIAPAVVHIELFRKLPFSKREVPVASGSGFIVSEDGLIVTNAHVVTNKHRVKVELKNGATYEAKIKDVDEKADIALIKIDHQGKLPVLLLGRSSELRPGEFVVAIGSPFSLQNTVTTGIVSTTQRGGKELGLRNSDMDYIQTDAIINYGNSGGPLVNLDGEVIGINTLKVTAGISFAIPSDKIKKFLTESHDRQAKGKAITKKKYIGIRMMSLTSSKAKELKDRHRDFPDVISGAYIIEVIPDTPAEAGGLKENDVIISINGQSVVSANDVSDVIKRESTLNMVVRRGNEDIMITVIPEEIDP
PAFAH2 FP conf = confirmation of human PAFAH2 inhibitors | recombinant PAFAH2, FP-rhodamine activity probe, fluorescence polarization | shares compounds with PAFAH2 FP inh | 2,300 compounds, 65% hits | inhibition, % at 3.39 µM;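 active = mean inhibition over three repeats above a set limit taken from the earlier primary screen, cut at about 30% in these data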;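 note: inhibitor blocks binding of rhodamine activity probe so polarization falls; 0% = enzyme with DMSO and 100% = wells lacking PAFAH2 protein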
Starred values were filed as active, the others as inactive; · = no result shown.

SMILES | PAFAH2 FP inh | DAGLB inh | PAFAH1B2 inh | pPAFAH FP inh | PAFAH1B3 inh | HTRA1 inhibitor | PAFAH2 FP conf
O=C(COC(=O)c1ccc2c(c1)OCCO2)NCCC1=CCCCC1 | 58.0* | -6.9 | -1.4 | 16.9 | 1.6 | -6.0 | 47.1*
COc1cc(C(=O)OCC(=O)NCc2ccco2)cc(OC)c1OC | 2.8 | -0.1 | 7.9 | 2.4 | 8.1 | 0.9 | ·
CC(C)c1ccc(NC(=O)COC(=O)C2CC3C=CC2C3)cc1 (stereo not given) | 44.3* | -9.0 | 2.3 | 23.9 | -0.7 | -6.8 | 23.9
O=C(CCN1C(=O)/C(=C/c2ccc(F)cc2)SC1=S)Nc1cc([N+](=O)[O-])ccc1O | 64.9* | 5.4 | 6.3 | 5.3 | 7.9 | 8.6 | 69.3*
CCc1ccc(NC(=O)[C@H](C)NC(=O)C2CCN(C(=O)[C@@H](N)C(C)C)CC2)cc1 | 3.5 | -2.4 | 1.6 | 2.1 | 1.4 | 7.8 | ·
CC(C)Oc1ccc(C(=O)OCC(=O)NC(=O)NC2CCCC2)cc1 | 40.9* | -1.8 | 0.9 | 7.6 | 1.9 | 9.8 | 33.9*
COc1ccc(C(=O)OCC(=O)Nc2c(C)cccc2C)c(OC)c1OC | 52.2* | -0.3 | 2.3 | 2.2 | 4.1 | 0.6 | 42.9*
O=C(NCC(=O)N1CCN(C(=O)c2ccccc2)CC1)c1ccc(Cl)cc1Cl | -1.9 | -2.9 | 4.0 | 5.2 | 1.5 | 3.2 | ·
CCOC(=O)C1CCN(C(=O)Nc2c(-c3ccccc3)noc2C)CC1 | -0.9 | 0.3 | 3.2 | -0.2 | 0.7 | 2.8 | ·
Cc1cc(C)c(NC(=O)COC(=O)/C=C/c2cccs2)c(C)c1 | 35.5* | 0.2 | 2.9 | 2.8 | -11.6 | 2.3 | 31.1*
O=C(c1cc(-c2ccc(Cl)cc2Cl)on1)N1CCN(C(=O)c2ccco2)CC1 | 65.5* | 1.2 | 1.0 | 9.4 | -3.6 | -20.7 | 41.1*
CC(NS(=O)(=O)c1ccc(Br)cc1)C(N)=O (stereo not given) | -1.0 | 0.1 | 1.8 | 3.9 | 5.3 | -10.5 | ·
Cc1ccsc1C(=O)OCc1nc2ccccc2c(=O)[nH]1 | 37.6* | 0.2 | 1.9 | 2.1 | 8.2 | 5.8 | 26.3
C=CCn1c(SCC(=O)Nc2ccc(F)cc2)nc2ccccc2c1=O | -5.3 | -3.2 | 4.3 | -1.9 | 8.6 | -4.5 | ·
Cc1ccc(NC(=O)COC(=O)C2CC2C)c(S(=O)(=O)N2CCCCC2)c1 (stereo not given) | 81.8* | 3.8 | -10.8 | 5.3 | 0.2 | 1.1 | 77.9*
O=C(COC(=O)C1CC2C=CC1C2)Nc1ccc([N+](=O)[O-])cc1 (stereo not given) | 56.7* | 0.2 | 9.8 | 20.1 | 2.0 | -5.5 | 53.9*
O=C(COC(=O)/C=C/c1ccccc1)NC(=O)NC1CCCCC1 | 35.2* | -1.6 | 0.2 | 8.9 | -0.6 | 4.9 | 25.4
CCCCCCCC1=CC2=CC(=O)C(C)(OC(C)=O)C(=O)C2=CN1CCc1ccccc1 (stereo not given) | · | · | · | 9.7 | · | · | ·
Cn1c(=O)c2c(ncn2CC(=O)OCC(=O)Nc2cccc(C#N)c2)n(C)c1=O | · | -1.4 | · | · | · | 5.1 | ·
COc1ccc(C(=O)OCC(=O)Nc2ccc3c(c2)OCO3)cc1S(=O)(=O)N1CCOCC1 | 81.6* | 0.0 | 2.5 | · | 3.5 | 4.9 | 82.2*
O=C(COC(=O)c1nn(CCO)c(=O)c2ccccc12)Nc1ccc(Cl)c(Cl)c1 | 2.8 | -1.2 | 8.8 | -1.7 | -2.6 | -24.1 | ·
CCc1ccc(N2CSC3=C(C#N)C(c4cccs4)CC(=O)N3C2)cc1 (stereo not given) | 19.2 | 7.9 | 5.9 | 23.6 | 6.2 | 15.0 | ·
O=C(COC(=O)/C=C/c1ccccc1Cl)NCCc1ccc(Cl)cc1Cl | 66.3* | -3.9 | 0.6 | 6.4 | 6.1 | -11.2 | 52.2*
CC(CNC(=O)COC(=O)c1cccs1)c1ccccc1 (stereo not given) | 75.4* | -2.0 | 1.3 | 1.5 | 6.1 | 18.4 | 72.7*
Nc1cc(N)cc(C(=O)OCC(=O)Nc2cc(S(=O)(=O)N3CCCCC3)ccc2Cl)c1 | 31.0* | 2.0 | 0.5 | 7.9 | 7.3 | 10.0 | 12.9
SMILES | PAFAH2 FP inh | DAGLB inh | PAFAH1B2 inh | pPAFAH FP inh | PAFAH1B3 inh | HTRA1 inhibitor | PAFAH2 FP conf
COc1cccc(NC(=O)COC(=O)c2c(F)cccc2F)c1 | 56.9* | -4.5 | 5.8 | 3.6 | 7.0 | -0.9 | 29.6
Cc1ccc(S(=O)(=O)N2[C@@H](c3ccc(Cl)c(Cl)c3)C(C(=O)O)=C[C@H]2CC2CCCC2)cc1 | -1.8 | 6.8 | 23.3 | 11.4 | -5.4 | -102.2 | ·
CC(C)n1c(SCC(=O)Nc2nncs2)nnc1-c1ccco1 | · | · | · | 21.1 | · | · | ·
Cc1ccc(C(=O)n2nc(-n3cccc3)c3c(C)cc(C)nc32)cc1 | 48.9* | -1.3 | 2.0 | · | 9.7 | -16.8 | 51.4*
CCOc1ncccc1C(=O)OCC(=O)c1ccc(Br)s1 | 50.3* | -8.7 | 0.5 | 12.2 | 1.9 | -1.6 | 35.2*
Fc1ccc(C2=Nc3cccc4cccc(c34)N2)cc1 | 0.8 | -3.5 | -1.8 | 12.3 | 11.7 | 0.3 | ·
CS(=O)(=O)c1ccc(Cl)c(NC(=O)Cc2ccccc2F)c1 | 52.2* | 0.3 | 0.8 | 13.4 | 7.0 | -7.6 | 30.4*
O=C(c1cc(-c2ccccc2Cl)on1)N1CCN(C(=O)c2ccco2)CC1 | 43.1* | 0.6 | 4.8 | 8.8 | 2.4 | -0.4 | 35.3*
N#Cc1ccccc1S(=O)(=O)N1CCN(Cc2cc3c(cc2Br)OCCO3)CC1 | · | -5.8 | · | · | · | -23.5 | ·
CCn1ncc(NC(=S)NCCc2ccc(OC)c(OC)c2)c1C(N)=O | 2.5 | -1.3 | 2.1 | 0.2 | 1.2 | -15.7 | ·
COc1ccccc1NC(=O)c1cc(C(=O)Nc2ccccc2OC)n(C)n1 | -3.7 | -9.1 | 4.4 | 3.4 | 5.2 | -10.0 | ·
CCOc1ccc(-n2ccn(CC(=O)NCCc3ccccc3)c(=O)c2=O)cc1 | 7.5 | 2.5 | 4.1 | · | 5.9 | -4.6 | ·
Cc1ccc2nc(N3CCN(C(=O)CCCC(=O)O)CC3)nc(-c3ccccc3)c2c1 | -3.1 | 2.7 | -4.4 | 5.3 | 5.9 | -4.0 | ·
CC1CCCC(NC(=O)COC(=O)/C=C/c2ccc([N+](=O)[O-])cc2)C1C (stereo not given) | 61.9* | -0.2 | 5.2 | 10.9 | 8.9 | -2.9 | 19.6
Cc1ccc(Cl)cc1NC(=O)COC(=O)c1ccc(CN2CCCC2=O)cc1 | 59.9* | -5.7 | -0.3 | 4.0 | 4.9 | 7.9 | 43.0*
CCCCN(C(=O)CC1OC(=O)c2ccccc21)c1c(N)n(CCCC)c(=O)[nH]c1=O (stereo not given) | 0.2 | 2.6 | 1.3 | 0.8 | -3.1 | 3.8 | ·
CC(c1ccccc1)N1C(=O)c2cccnc2C1=O (stereo not given) | -1.3 | 4.0 | 7.5 | 1.1 | 3.5 | -0.7 | ·
Cc1cccc(N2CCC(N3CCN(C4CCCCC4)C(CCO)C3)CC2)c1C (stereo not given) | -3.3 | 0.2 | -0.3 | -1.4 | -3.6 | 2.1 | ·
CCC(CC)NC(=O)COC(=O)c1cc(Br)ccc1Cl | 33.3* | -4.0 | 2.7 | 6.3 | -0.3 | -10.6 | 25.9

Source: PubChem BioAssay (The Scripps Research Institute Molecular Screening Center)
